Results taken from PubChem BioAssay.
Active and inactive are the calls of the source.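 Rule for the calls, unless noted: active = compounds that lower survival of HCT116 colon cancer cells in the luminescence readout, no numeric limit stated; inactive = the rest.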

Columns and labels:
[1] = stimulators of nuclear beta-catenin in C2C12, primary screen, imaging, WNT3A-conditioned medium, mouse C2C12, NPC library (AID 1117326; in the data active = nuclear beta-catenin stimulation mostly above about 4.2%, no sharp cut-off; inactive = mostly below about 10%); details: stronger effect = higher value
[2] = stimulators of insulin release from INS-1E, primary screen, cell-based, 5 mM glucose, NPC library (AID 1117329;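 active = compound raises insulin release from rat beta cells at 5 mM glucose, no numeric limit stated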); details: rat INS-1E insulin secretion, at 10 µM, stronger effect = higher value
[3] = growth inhibition of GSK3B-pretreated HCT116 cells – cell-based, CellTiter-Glo, 0.2 to 20 µM (AID 1117336;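 active = compounds lowering colon cancer cell viability after pretreatment blocking the GSK3B kinase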); details: HCT116 viability after GSK3B inhibitor, at 20 µM, stronger effect = higher value
[4] = inhibition of endothelial tube formation, primary screen, imaging, VEGF stimulated, CD31 staining, tube area, NPC library (AID 1117340;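 active = compound that reduces growth-factor-driven endothelial tube area in a mixed cell culture, no cutoff stated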); details: VEGF-stimulated ADSC/ECFC co-culture, at 10 µM, stronger effect = higher value
[5] = glucagon-like peptide 1 release enhancers, primary assay, NCI-H716 cell line, NPC library (AID 1117341;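 active = compound raises GLP1 secretion from the human gut endocrine cells, with no numeric limit stated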); details: NCI-H716 cells, at 10 µM, stronger effect = higher value
[6] = HCT116 colon cancer cell growth inhibition, primary screen, CellTiter-Glo luminescence, NPC library (AID 1117342); details: at 20 µM (top of the series)
[7] = CellTiter-Glo luminescent readout of SW480 viability loss, NPC library primary (AID 1117343;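 active = compounds that lower viability of the colon cancer cells in the luminescence readout, with no numeric limit stated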); details: CellTiter-Glo luminescence; at 20 µM (top of the series)
[8] = decreased DLD-1 cellular survival, CellTiter-Glo luminescent readout, NPC compound collection, primary HTS (AID 1117346;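 active = compounds that lower survival of DLD-1 colon cancer cells in the luminescence readout, no cutoff given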); details: DLD-1 viability, CellTiter-Glo luminescence; at 20 µM (top of the series)
[9] = kinase inhibitors against Plasmodium liver-stage infection, cell-based, known kinase inhibitor set, luminescence, hepatoma host viability (AID 624392; call rule not given here;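 note: infected cells incubated roughly two days before readout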); details: Plasmodium liver stage in hepatoma cells, luciferase luminescence, concentration not given here; liver cell % of control: measured here: host liver cell viability; parasite % of control: stronger effect = lower value
[10] = modulators of glucocorticoid suppression of NF-kB, cell-based, luciferase, IL-1B stimulus, dexamethasone (AID 624486; call rule not given here;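 for percent of negative control (+Dex): 100% = mean signal of vehicle control wells on the plate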); details: NF-kB luciferase reporter, IL-1B + dexamethasone, luminescence; percent of negative control (+Dex): actives lie on both sides, concentration not given here; z-score: measured here: IL-1B alone, no Dex
[11] = kinase inhibitors altering Pseudomonas killing of worms, whole organism (AID 651566; call rule not given here;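 note: tested at 14 µM; sign flipped so higher z means a lower ratio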); details: C. elegans killed by P. aeruginosa, survival ratio
[12] = activators of macrophage pro-inflammatory response, cell-based, murine, luminescence (AID 652131; call rule not given here); details: murine macrophage pro-inflammatory reporter, stronger effect = higher value
[13] = IRF3 reporter activation in THP-1 macrophages, cell-based, PMA-stimulated THP-1, luminescence (AID 1053176; call rule not given here); details: PMA-differentiated THP-1, IRF3 reporter luminescence; stronger effect = higher value
[14] = survival rescue of mitochondrial mutant cells in low glucose, primary screen, MELAS cybrids, Rieske KO mouse fibroblasts, CellTiter-Glo (AID 1508586;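 active = mean z-score across replicates of 1.96 or higher in either the MELAS or the Rieske mutant cell line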;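 note: z relative to plate mean and SD of compound and empty wells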)
[15] = MELAS cybrid survival, CellTiter-Glo 48 h, stronger effect = higher value
[16] = Rieske KO mouse fibroblast survival, CellTiter-Glo 72 h

CC(=O)c1ccc(OCC(=O)N2CCCCC2)cc1
active: tube area decrease [4] 7%
-0.3%: nuclear beta-catenin stimulation ([1]; stimulation, at 2 µM)
inactive: nuclear beta-catenin stimulation ([1]; at 10 µM) 1.1% | insulin secretion stimulation [2] 0.25% | viability decrease [3] 7.4% | GLP1 secretion stimulation [5] 0.7% | inhibition of viability [6] -3.4% | viability decrease (inhibition) [7] -3.6% | viability decrease (inhibition) [8] -2.8%

Fc1ccc(Oc2nccc(-c3c(-c4ccc(F)cc4)ncn3C3CCNCC3)n2)cc1
active: z-score [12] 7.24
104%: liver cell % of control [9]
-0.391: z-score [14, 16]
1.11: z-score [10]
inactive: parasite % of control [9] 122% | percent of negative control (+Dex) [10] 107% | z-score [11] -1.01 | fraction signal [13] 0 | z-score [14, 15] -0.283

C[C@@H](Oc1cc(-n2cnc3ccc(OC4CCN(C)CC4)cc32)sc1C(N)=O)c1ccccc1Cl
inactive: parasite % of control [9] 183% | percent of negative control (+Dex) [10] 73% | z-score [11] -0.3 | z-score [12] -1.72 | fraction signal [13] -0.008 | z-score [14, 15] -0.022
-2.66: z-score [10]
70.4%: liver cell % of control [9]
-0.0227: z-score [14, 16]

CC(=O)O[C@@H]1CC2C3CCc4cc(OC(=O)c5ccccc5)ccc4C3CCC2(C)[C@H]1OC(C)=O (stereo partly drawn)
1.1%: nuclear beta-catenin stimulation ([1]; stimulation, at 2 µM)
inactive: nuclear beta-catenin stimulation ([1]; at 10 µM) 0.7% | insulin secretion stimulation [2] 0.5% | viability decrease [3] -39.7% | tube area decrease [4] 27.8% | GLP1 secretion stimulation [5] 2.1% | inhibition of viability [6] 0.9% | viability decrease (inhibition) [7] 47% | viability decrease (inhibition) [8] -13.5%

COc1cc2ncn(-c3cc(O[C@@H](C)c4ccccc4Cl)c(C(N)=O)s3)c2cc1OC
0.815: z-score [14, 16]
100%: liver cell % of control [9]
inactive: parasite % of control [9] 110% | percent of negative control (+Dex) [10] 124% | z-score [11] -0.555 | z-score [12] -0.639 | fraction signal [13] -0.002 | z-score [14, 15] -0.552
2.36: z-score [10]

O=C(O)CC(O)C(=O)O (stereo not drawn)
0%: nuclear beta-catenin stimulation ([1]; stimulation, at 2 µM)
inactive: nuclear beta-catenin stimulation ([1]; at 10 µM) 6% | insulin secretion stimulation [2] -0.5% | viability decrease [3] -6% | tube area decrease [4] 1.8% | GLP1 secretion stimulation [5] 1.3% | inhibition of viability [6] -8.5% | viability decrease (inhibition) [7] 13.3% | viability decrease (inhibition) [8] -7.65%

CCN(CC)C(=O)[C@]1(c2ccccc2)C[C@H]1CN
inactive: nuclear beta-catenin stimulation ([1]; at 10 µM) -2.4% | insulin secretion stimulation [2] 10.5% | viability decrease [3] -13.1% | tube area decrease [4] -15.6% | GLP1 secretion stimulation [5] 3.7% | inhibition of viability [6] -3.6% | viability decrease (inhibition) [7] 7% | viability decrease (inhibition) [8] 3.4%
-0.9%: nuclear beta-catenin stimulation ([1]; stimulation, at 2 µM)

CCOC(=O)[C@H](CCc1ccccc1)N[C@H]1CCCN2CCC[C@@H](C(=O)O)N2C1=O
inactive: nuclear beta-catenin stimulation ([1]; at 10 µM) -0.5% | insulin secretion stimulation [2] -0.4% | viability decrease [3] -16.7% | tube area decrease [4] -6.5% | GLP1 secretion stimulation [5] 4.4% | inhibition of viability [6] 4.2% | viability decrease (inhibition) [8] -2.1%
0.8%: nuclear beta-catenin stimulation ([1]; stimulation, at 2 µM)
active: viability decrease (inhibition) [7] 4.5%

Oc1cn2c(n1)Nc1ccc(Cl)c(Cl)c1C2
active: tube area decrease [4] 40.1%
inactive: nuclear beta-catenin stimulation ([1]; at 10 µM) 0.1% | insulin secretion stimulation [2] 0.6% | viability decrease [3] -54.9% | GLP1 secretion stimulation [5] 4.1% | inhibition of viability [6] -2.2% | viability decrease (inhibition) [7] -21.9% | viability decrease (inhibition) [8] -16.9%
2.5%: nuclear beta-catenin stimulation ([1]; stimulation, at 2 µM)

Cn1c(=O)c2[nH]c(Br)nc2n(C)c1=O
2%: nuclear beta-catenin stimulation ([1]; stimulation, at 2 µM)
inactive: nuclear beta-catenin stimulation ([1]; at 10 µM) 0.6% | insulin secretion stimulation [2] 0.9% | viability decrease [3] 2.55% | tube area decrease [4] 10.2% | GLP1 secretion stimulation [5] 1.1% | inhibition of viability [6] -3.7% | viability decrease (inhibition) [7] -17.4% | viability decrease (inhibition) [8] -0.15%

CC(C)(C)CC(C)(C)c1ccc(O)c(-n2nc3ccccc3n2)c1
active: viability decrease (inhibition) [7] 82.6%
1.1%: nuclear beta-catenin stimulation ([1]; stimulation, at 2 µM)
inactive: nuclear beta-catenin stimulation ([1]; at 10 µM) 1.5% | insulin secretion stimulation [2] -1% | viability decrease [3] 13.1% | tube area decrease [4] 23.9% | GLP1 secretion stimulation [5] -1.5% | inhibition of viability [6] -8.9% | viability decrease (inhibition) [8] 22.1%

CCCCCCCCCC(=O)O
0.7%: nuclear beta-catenin stimulation ([1]; stimulation, at 2 µM)
inactive: nuclear beta-catenin stimulation ([1]; at 10 µM) -1.9% | insulin secretion stimulation [2] 3.3% | viability decrease [3] -11.4% | tube area decrease [4] -24.1% | GLP1 secretion stimulation [5] 1.6% | inhibition of viability [6] 7.9% | viability decrease (inhibition) [7] 49.5% | viability decrease (inhibition) [8] 4.9%

CC(C)Cc1ccc(C(C)C(=O)OCc2ccccn2)cc1 (stereo not drawn)
inactive: nuclear beta-catenin stimulation ([1]; at 10 µM) -0.2% | insulin secretion stimulation [2] -0.3% | viability decrease [3] -24% | tube area decrease [4] -19.1% | GLP1 secretion stimulation [5] 0.1% | inhibition of viability [6] 22.8% | viability decrease (inhibition) [7] 40.9% | viability decrease (inhibition) [8] 19.1%
1.5%: nuclear beta-catenin stimulation ([1]; stimulation, at 2 µM)

C/C=C/c1ccc(O)c(OC)c1
active: viability decrease (inhibition) [7] 51.6%
0.5%: nuclear beta-catenin stimulation ([1]; stimulation, at 2 µM)
inactive: nuclear beta-catenin stimulation ([1]; at 10 µM) 9.7% | insulin secretion stimulation [2] -0.1% | viability decrease [3] 2.5% | tube area decrease [4] -5.2% | GLP1 secretion stimulation [5] -3.8% | inhibition of viability [6] 8.25% | viability decrease (inhibition) [8] 18.6%

CC(C)C[C@@H](N)C(=O)O
1.7%: nuclear beta-catenin stimulation ([1]; stimulation, at 2 µM)
inactive: nuclear beta-catenin stimulation ([1]; at 10 µM) 3.4% | insulin secretion stimulation [2] -0.8% | viability decrease [3] -7.15% | tube area decrease [4] 11.2% | GLP1 secretion stimulation [5] 0.3% | inhibition of viability [6] 9.1% | viability decrease (inhibition) [7] 3.6% | viability decrease (inhibition) [8] -1.8%

C=CCN1CCc2nc(N)sc2CC1
1%: nuclear beta-catenin stimulation ([1]; stimulation, at 2 µM)
inactive: nuclear beta-catenin stimulation ([1]; at 10 µM) 0.7% | insulin secretion stimulation [2] -0.5% | viability decrease [3] -5.1% | tube area decrease [4] 7.1% | GLP1 secretion stimulation [5] 0.8% | inhibition of viability [6] -4% | viability decrease (inhibition) [7] 2.6% | viability decrease (inhibition) [8] -3.4%

COc1ccc([C@@H]2CC(=O)c3c(O)cc(O[C@@H]4O[C@H](CO[C@@H]5O[C@@H](C)[C@H](O)[C@@H](O)[C@@H]5O)[C@@H](O)[C@H](O)[C@@H]4O)cc3O2)cc1O
inactive: nuclear beta-catenin stimulation ([1]; at 10 µM) 1.6% | insulin secretion stimulation [2] -0.9% | viability decrease [3] -10.2% | tube area decrease [4] -4.7% | GLP1 secretion stimulation [5] -1% | inhibition of viability [6] -1.6% | viability decrease (inhibition) [7] -2.4% | viability decrease (inhibition) [8] 41.4%
2.4%: nuclear beta-catenin stimulation ([1]; stimulation, at 2 µM)

Oc1cc(O)cc(O)c1
inactive: nuclear beta-catenin stimulation ([1]; at 10 µM) -0.5% | insulin secretion stimulation [2] -1.3% | viability decrease [3] -20.3% | tube area decrease [4] -14.9% | GLP1 secretion stimulation [5] -1.7% | inhibition of viability [6] -0.5% | viability decrease (inhibition) [7] 21.1% | viability decrease (inhibition) [8] -3.4%
2.8%: nuclear beta-catenin stimulation ([1]; stimulation, at 2 µM)

Cc1nc(-c2ccc(Cl)cc2)oc1COC(C)(C)C(=O)O
0.6%: nuclear beta-catenin stimulation ([1]; stimulation, at 2 µM)
active: viability decrease (inhibition) [8] 10%
inactive: nuclear beta-catenin stimulation ([1]; at 10 µM) 0.5% | insulin secretion stimulation [2] 3.1% | viability decrease [3] -10.1% | tube area decrease [4] 9.7% | GLP1 secretion stimulation [5] -2.6% | inhibition of viability [6] 8.5% | viability decrease (inhibition) [7] 14.8%

CCCC(CCC)C(N)=O
inactive: nuclear beta-catenin stimulation ([1]; at 10 µM) -0.9% | insulin secretion stimulation [2] 2% | viability decrease [3] 1.8% | tube area decrease [4] -17.7% | GLP1 secretion stimulation [5] 16.4% | inhibition of viability [6] 16.3% | viability decrease (inhibition) [7] 25.7% | viability decrease (inhibition) [8] 22.3%
-1%: nuclear beta-catenin stimulation ([1]; stimulation, at 2 µM)

O=C(O)c1ccccc1-c1ccc(C(F)(F)F)cc1
inactive: nuclear beta-catenin stimulation ([1]; at 10 µM) 2.2% | insulin secretion stimulation [2] -0.1% | viability decrease [3] -52.5% | tube area decrease [4] 21.5% | GLP1 secretion stimulation [5] 5.5% | inhibition of viability [6] -0.77% | viability decrease (inhibition) [7] 31.1% | viability decrease (inhibition) [8] -11.8%
0.7%: nuclear beta-catenin stimulation ([1]; stimulation, at 2 µM)

Clc1ccc2c(c1)Nc1ccccc1S2
-2.3%: nuclear beta-catenin stimulation ([1]; stimulation, at 2 µM)
active: viability decrease [3] 55.6%
inactive: nuclear beta-catenin stimulation ([1]; at 10 µM) 0.9% | insulin secretion stimulation [2] 4.2% | tube area decrease [4] 26.5% | GLP1 secretion stimulation [5] -3.1% | inhibition of viability [6] 32.4% | viability decrease (inhibition) [7] 31.8% | viability decrease (inhibition) [8] 17.5%
